Among all 47,000 compounds or so, about 2,800 (6%) were called active. No stated cut-off is given here; in the data, active means z-score above about 3 (passing the limit was not always enough); inactive means the rest. This excerpt belongs to a sample that is enriched for actives.
biological target: Endoribonuclease Dicer (Homo sapiens) (UniProt Q9UPY3); assay: inhibitors of Dicer pre-microRNA processing, primary screen, biochemical, cat-ELCCA, chemiluminescence (AID 1347074); settings: cat-ELCCA pre-miR-21 Dicer processing, at 25 µM, active compounds read high;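 further: plate controls were vehicle for no effect and no enzyme for full effect; higher signal means more uncleaved substrate so more Dicer inhibition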
Sequence (Q9UPY3 whole entry, looked up): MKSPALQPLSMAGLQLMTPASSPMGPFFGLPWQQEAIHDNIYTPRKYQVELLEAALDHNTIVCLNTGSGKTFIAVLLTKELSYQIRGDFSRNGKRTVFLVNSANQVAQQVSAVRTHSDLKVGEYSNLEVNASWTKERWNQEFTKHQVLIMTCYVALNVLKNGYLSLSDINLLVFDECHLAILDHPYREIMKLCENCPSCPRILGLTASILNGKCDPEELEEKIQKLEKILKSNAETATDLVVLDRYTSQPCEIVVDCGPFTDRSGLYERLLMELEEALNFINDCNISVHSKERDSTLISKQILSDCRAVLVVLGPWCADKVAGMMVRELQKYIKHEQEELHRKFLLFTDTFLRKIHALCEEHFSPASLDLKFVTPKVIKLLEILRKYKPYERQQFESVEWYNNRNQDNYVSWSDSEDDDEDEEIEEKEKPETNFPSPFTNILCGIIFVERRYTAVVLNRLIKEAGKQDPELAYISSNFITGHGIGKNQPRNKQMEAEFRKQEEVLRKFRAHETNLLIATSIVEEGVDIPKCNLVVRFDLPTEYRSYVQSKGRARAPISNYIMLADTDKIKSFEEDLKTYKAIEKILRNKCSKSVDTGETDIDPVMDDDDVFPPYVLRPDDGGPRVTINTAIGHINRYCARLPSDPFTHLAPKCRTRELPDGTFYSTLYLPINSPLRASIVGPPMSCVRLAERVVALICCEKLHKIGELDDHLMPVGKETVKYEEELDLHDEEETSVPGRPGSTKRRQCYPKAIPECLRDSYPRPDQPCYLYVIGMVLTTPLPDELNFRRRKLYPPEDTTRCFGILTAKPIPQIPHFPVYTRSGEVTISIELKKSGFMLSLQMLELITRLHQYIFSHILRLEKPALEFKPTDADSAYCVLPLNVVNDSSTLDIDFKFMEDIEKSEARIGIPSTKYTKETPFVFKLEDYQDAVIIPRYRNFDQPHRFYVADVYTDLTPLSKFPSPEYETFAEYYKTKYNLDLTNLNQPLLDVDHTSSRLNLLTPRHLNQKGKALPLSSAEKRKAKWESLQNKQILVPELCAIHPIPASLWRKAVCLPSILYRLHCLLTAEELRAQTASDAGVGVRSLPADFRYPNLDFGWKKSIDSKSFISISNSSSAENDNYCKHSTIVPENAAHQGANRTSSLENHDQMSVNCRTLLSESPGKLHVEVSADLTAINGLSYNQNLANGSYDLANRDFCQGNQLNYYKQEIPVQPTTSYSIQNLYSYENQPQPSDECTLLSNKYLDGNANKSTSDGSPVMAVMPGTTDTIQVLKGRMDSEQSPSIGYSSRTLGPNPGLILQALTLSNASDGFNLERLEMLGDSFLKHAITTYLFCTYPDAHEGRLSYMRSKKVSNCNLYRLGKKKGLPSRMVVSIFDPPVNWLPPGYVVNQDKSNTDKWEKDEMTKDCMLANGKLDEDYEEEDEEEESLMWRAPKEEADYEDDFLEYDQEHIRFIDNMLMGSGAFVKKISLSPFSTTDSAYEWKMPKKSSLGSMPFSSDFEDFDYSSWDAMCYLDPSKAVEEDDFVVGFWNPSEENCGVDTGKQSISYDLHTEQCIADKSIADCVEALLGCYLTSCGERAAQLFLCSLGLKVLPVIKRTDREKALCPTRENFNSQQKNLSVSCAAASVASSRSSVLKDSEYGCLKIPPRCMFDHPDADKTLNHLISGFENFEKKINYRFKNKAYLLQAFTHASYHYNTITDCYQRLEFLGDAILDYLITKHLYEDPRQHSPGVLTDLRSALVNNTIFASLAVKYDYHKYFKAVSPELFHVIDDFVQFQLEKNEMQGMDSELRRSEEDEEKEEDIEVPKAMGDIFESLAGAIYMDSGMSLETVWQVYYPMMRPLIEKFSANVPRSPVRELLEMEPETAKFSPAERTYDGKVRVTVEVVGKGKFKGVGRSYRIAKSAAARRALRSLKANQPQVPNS

SMILES | z-score
Oc1ccccc1-c1nc(/C=C/c2cccs2)no1 | 2.56 (inactive)
CSC(=Nc1cc(C(F)(F)F)cc(C(F)(F)F)c1)N1CCCCC1 | 5.99 (active)
COc1ccccc1C1CCN(S(=O)(=O)c2ccc(Oc3c(Cl)cccc3[N+](=O)[O-])cc2)CC1 | 1.46 (inactive)
Cc1ccc(S(=O)(=O)Nc2cc(C)cc(C)c2)cc1 | 2.36 (inactive)
O=C(NCc1cccnc1)c1cnc2ccccc2n1 | 0.67 (inactive)
CN(C(=O)CSc1nc(C2CCCCC2)c(C#N)c(=O)[nH]1)c1ccccc1 | -0.59 (inactive)
O=C(Nc1cc(Cl)cc(Cl)c1)Nc1cnccc1C(F)(F)F | 0.4 (inactive)
C=C1c2c(Cl)ccc(O)c2C(O)=C2C(=O)[C@]3(O)C(O)=C(C(N)=O)C(=O)[C@@H](N(C)C)[C@@H]3[C@@H](O)C12 (stereo partly drawn) | 15.5 (active)
COC(=O)c1c(C)oc2ccc(NS(=O)(=O)c3cccc4cccnc34)cc12 | 3.25 (active)
CCc1ccnc(NS(=O)(=O)c2ccc3c(c2)OCCO3)c1 | 0.59 (inactive)
CC12CCC(C(=O)O)(CC1=O)C2(C)C (stereo not drawn) | 2.29 (inactive)
CC(C)(C)c1ccc(C(=O)Nc2cc(C#N)c3sc4ccccc4n3c2=O)cc1 | -0.68 (inactive)
CCCc1nnc(N2C(=O)c3oc4ccc(F)cc4c(=O)c3C2c2ccc(OC)cc2)s1 (stereo not drawn) | 1.52 (inactive)
O=c1c(-c2ccccc2)coc2cc(O)ccc12 | 3.37 (active)
Cc1cc(N2C(=O)CC(C)(C)CC2=O)n(C)n1 | -0.86 (inactive)
C=CCOc1ccc2c(=O)c(Oc3cc(C)ccc3C)coc2c1 | 1.12 (inactive)
O=C(Nc1nc2ccsc2c(=O)s1)c1ccccc1 | -0.44 (inactive)
O=C1c2ccc3c4c(ccc(c24)C(=O)N1c1ccccc1)C(=O)N(c1ccccc1)C3=O | -0.71 (inactive)
Fc1cccc(-c2nn3c(COc4ccccc4)nnc3s2)c1 | 0.92 (inactive)
CC(c1ccccc1)C1C(C#N)=C(N)Oc2n[nH]c(-c3ccccc3)c21 (stereo not drawn) | -0.54 (inactive)

SMILES | z-score
COc1ccc(S(=O)(=O)N2CCCCC2)cc1Br | 4.32 (active)
O=C1c2oc3ccccc3c(=O)c2C(c2cccc(O)c2)N1Cc1ccccc1 (stereo not drawn) | 0.58 (inactive)
Cc1nc(-n2cccc2)sc1C(=O)N/N=C/c1ccc(Cl)cc1 | 0.46 (inactive)
CC(=O)C(Cc1ccc([N+](=O)[O-])cc1)(Cc1c(F)cccc1Cl)C(C)=O | 3.5 (active)
COc1ccc(CN2CCN(Cc3ccccc3OC)CC2)cc1Br | 3.53 (active)
O=c1oc2cc(S(=O)(=O)N3CCCCC3)ccc2c2ccc(S(=O)(=O)N3CCCCC3)cc12 | 1.67 (inactive)
O=C1NNC(c2ccccc2)=N/C1=C\c1ccc(Cl)cc1 | -3.16 (inactive)
COc1ccc(C(=O)COc2cc3c(C(=O)OC(C)C)c(C)oc3cc2Br)cc1 | 0.17 (inactive)
O=C(O)C1CC(=O)N(Cc2ccccc2Cl)C1 (stereo not drawn) | -1.02 (inactive)
CCn1c(CSc2nc(-c3ccc(Cl)cc3)cn2-c2ccc(C)cc2)n[nH]c1=S | 5.38 (active)
CCCCc1ccc(-n2c(-c3ccc(F)cc3)coc2=O)cc1 | 9.25 (active)
COc1ccc(CCNC(=O)CCC(=O)O)cc1OC | 1.57 (inactive)
Fc1ccc(Nc2nnns2)cc1 | 2.65 (inactive)
CN([C@H]1CCN2CCc3ccccc3C2C1)S(C)(=O)=O (stereo partly drawn) | 3.92 (active)
Cc1ccc(C(=O)Nc2ccccc2Sc2nc3ccccc3c(C)c2C#N)cc1 | -1.01 (inactive)
CSC(=Nc1ccccc1C(F)(F)F)N1CCCC1 | 1.69 (inactive)
CSC(=NCc1ccco1)Nc1ccc(Cl)cc1 | 2.16 (inactive)
CCc1ccnc(NC(=O)Nc2ccc(OCc3ccccc3)cc2)c1 | 0.13 (inactive)
CCc1ccc(C2CC(=O)Nc3n[nH]c(-c4ccc(Cl)cc4)c32)cc1 (stereo not drawn) | 0.45 (inactive)
Cc1ccc(NC(=O)Nc2cc(-c3ccccc3)nn2C)cc1Cl | 0.04 (inactive)

SMILES | z-score
O=C(O)CCC(=O)c1ccc2ccccc2c1 | 0.56 (inactive)
COc1ccc(-c2cn3ccc(C)cc3n2)cc1F | 3.54 (active)
CCN1C(=O)C2(/C(=C(/O)c3ccccc3)C(=O)C(=O)N2CCCOC)c2ccccc21 (stereo not drawn) | 3.53 (active)
Cc1ncc([N+](=O)[O-])n1CCOC(=O)c1ccc(Br)cc1 | -0.13 (inactive)
COc1cccc(C2Nc3cccc4cccc(c34)N2)c1 | 3.24 (active)
CCOC(=O)/C(C#N)=C/Nc1ccc(OC)c(C(=O)OC)c1OC | -2.66 (inactive)
CCOC(=O)c1cc(Sc2ccccc2)cc(C(=O)OCC)n1 | -0.71 (inactive)
Cc1nc2ccccc2n1CCOc1ccc(Cl)cc1 | 0.74 (inactive)
CCCCC1(C2CC(=O)N(c3ccccc3)C2=O)C(=O)N(c2ccccc2)N(c2ccccc2)C1=O (stereo not drawn) | 1.04 (inactive)
COc1ccc(-c2oc3ncnc(NCCCO)c3c2-c2ccc(OC)cc2)cc1 | 0.89 (inactive)
c1ccc(CN2CCN(Cc3cn[nH]c3-c3ccccc3)CC2)cc1 | -2.57 (inactive)
CC(C)C(=O)NNc1ncc(C(F)(F)F)cc1Cl | 0.4 (inactive)
FC(F)(F)c1ccnc(NCCNc2nccc(C(F)(F)F)n2)c1 | -0.42 (inactive)
C=CCOc1cccc(C2c3c(oc4ccccc4c3=O)C(=O)N2c2ccc(C)cn2)c1 (stereo not drawn) | 0.54 (inactive)
O=C(c1cccn1-c1ccc(F)cc1)C(F)(F)F | -0.2 (inactive)
C#CC1(NS(=O)(=O)c2ccc(Sc3ccccc3)c([N+](=O)[O-])c2)CCCCC1 | -0.19 (inactive)
Cn1c(=O)c(C#N)c(O)c2ccccc21 | 0.83 (inactive)
c1ccc2c(-c3csc(-c4ccc5c(c4)OCCO5)n3)csc2c1 | -0.77 (inactive)

Reference: PubChem BioAssay AID1347074 (Center for Chemical Genomics, University of Michigan, 2019)
